Here are results for 13 compounds from PubChem BioAssay.

Experiment [1] is described as follows: inhibitors of Cryptococcus chitosan production, flow cytometry, Cibacron Brilliant Red staining (AID 1347148; call rule not given here;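 also: compound exposure lasted three days at 37 degrees C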). The conditions noted are these: Cryptococcus neoformans chitosan, stronger effect = lower value; at 10 µM unless noted. (A flow cytometer gives signals particle by particle.)
The nature of experiment [2]: modifiers of HSF1 nuclear foci, imaging, Selleck Cancer Library (AID 1347162; in the data active = plate-normalised HSF1 focus index below about 0.46). The settings on record: human cells, at 10 µM; SSMD: measured here: HSF1 foci SSMD mean; cell count: measured here: cell number; plate-normalised HSF1 focus index: stronger effect = lower value.
Experiment [3] in a line: liver-stage malaria parasite growth inhibition, primary screen, cell-based, HepG2, luciferase luminescence, HepG2 viability (AID 624349; in the data active = parasite load remaining mostly below about 12%, no sharp cut-off; inactive = mostly above about 10%;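 also: 100% = mean of DMSO negative control wells on the same plate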). The settings on record: P. berghei liver stage in HepG2, luciferase luminescence, concentration not given here; parasite load remaining: stronger effect = lower value; viability: measured here: HepG2 viability without parasites.
The nature of experiment [4]: ovarian cancer cell viability with rucaparib, profiling panel, oncology-focused library, rucaparib conditional (AID 1508598). The conditions noted are these: patient-derived ovarian cancer cells, CellTiter-Glo viability, 144 h, stronger effect = lower value. In general terms: Cellular ATP, detected with luciferase, serves as a proxy for viable cell number.

Structures are written as SMILES. Several values for one entry are separate records, joined by “and”; a condition that tells them apart may be missing. Identical values can stand only once. Where a structure was tested more than once in an assay, its records may differ in their call. Activity calls are given as the source filed them.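 The calls were made as follows, unless noted: active = normalized viability below 100% at a tested concentration; inactive = the rest.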

With `C=C1O[C@](CO)(n2cnc3c(N)ncnc32)[C@@H](O)[C@H]1O`, the fold fluorescence in experiment [1] was 10.1 [at 179 µM] (inactive).
`CCCCC[C@@H](O)/C=C/[C@H]1[C@@H](C/C=C\CCCC(=O)O)[C@H](O)C[C@@H]1O`: the fold fluorescence in experiment [1] is 4.83 (inactive).
On to `C[C@@H](/C=C/c1cccc(Oc2ccc(F)cc2)c1)N(O)C(N)=O`, for which the fold fluorescence in experiment [1] was 6.07 [at 158.1 µM] (inactive).
Still for that read-out and setting: with `CC[C@@]1([C@@H]2O[C@@H]([C@H]3O[C@@](O)(CO)[C@H](C)C[C@@H]3C)C[C@@H]2C)CC[C@H]([C@]2(C)CCC3(C[C@H](O)[C@@H](C)[C@@H]([C@@H](C)[C@@H](OC)[C@H](C)C(=O)O)O3)O2)O1` (stereo not given in full) the figure was 4.7 [at 72.2 µM] (inactive); with `COc1ccc(CCCO[C@@H](Cn2ccnc2)c2ccc(OC)cc2)cc1`, 7.02 [at 136.4 µM] (inactive).
`O=C1c2ccccc2-c2nc3nonc3nc21`: in experiment [2], the SSMD was -15, the cell count was determined as 3090 and the plate-normalised HSF1 focus index is 0.229 (active).
The term viability denotes a read-out of living cells in per cent, often relative to untreated cells. Regarding `CC[C@@H](CO)Nc1nc(NCc2ccccc2)c2ncn(C(C)C)c2n1`, in experiment [3], the parasite load remaining was 32.6% (inactive) and the viability was 67.3%. Besides, the fold fluorescence in experiment [1] is 9.95 [at 141.1 µM] (inactive).
`O=C(O)CCC/C=C\C[C@H]1[C@H](/C=C/[C@H](O)COc2cccc(Cl)c2)[C@@H](O)C[C@H]1O`: in experiment [1], the fold fluorescence is 4.34 (inactive).
For `CCCCC/C=C\C[C@H](O)/C=C/C=C/C=C\[C@H](O)CCCC(=O)O`, the fold fluorescence in experiment [1] was 3.97 [at 1 µM] (inactive).
On to `C=CC[C@H]1/C=C(\C)C[C@@H](C)C[C@@H](OC)[C@@H]2O[C@](O)(C(=O)C(=O)N3CCCC[C@@H]3C(=O)O[C@@H](/C(C)=C/[C@H]3CC[C@H](O)[C@@H](OC)C3)[C@@H](C)[C@H](O)CC1=O)[C@@H](C)C[C@H]2OC`, for which, in experiment [1], the fold fluorescence is 13.5 [at 62.2 µM] (inactive).
Consider `O=c1c2ccccc2[nH]c(=S)n1CCN1CCC(=C(c2ccc(F)cc2)c2ccc(F)cc2)CC1`, for which, in experiment [3], the parasite load remaining was 40.1% (inactive) and the viability was 100%.
Turning to `N#C/C(=C1/Nc2ccccc2S1)c1ccnc(NCCc2cccnc2)n1`, in experiment [3], the parasite load remaining was 18.8% (inactive) and the viability was found to be 85.6%.
On to `N#CC[C@@H](C1CCCC1)n1cc(-c2ncnc3[nH]ccc23)cn1`, for which the viability is 113% (inactive) and 107% (inactive) in experiment [4] (at 0.000305 µM, OCI-C5x cells, with rucaparib 10 µM, 100% = cells with rucaparib alone); 113% (inactive) and 115% (inactive) in experiment [4] (at 0.000305 µM, OCI-C5x cells, without rucaparib); 90.3% (active) and 57.2% (active) in experiment [4] (at 0.000305 µM, OCI-P5x cells, with rucaparib 20 µM, 100% = cells with rucaparib alone); 67.6% (active) and 15.7% (active) in experiment [4] (at 0.000305 µM, OCI-P5x cells, without rucaparib); 104% (inactive) and 71.4% (active) in experiment [4] (at 0.00122 µM, OCI-C5x cells, with rucaparib 10 µM, 100% = cells with rucaparib alone); 116% (inactive) and 58.3% (active) in experiment [4] (at 0.00122 µM, OCI-C5x cells, without rucaparib). Besides, the viability is 75.9% (active) and 50.4% (active) in experiment [4] (at 0.00122 µM, OCI-P5x cells, with rucaparib 20 µM, 100% = cells with rucaparib alone); 29.2% (active) and 17% (active) in experiment [4] (at 0.00122 µM, OCI-P5x cells, without rucaparib); 115% (inactive) and 102% (inactive) in experiment [4] (at 0.00488 µM, OCI-C5x cells, with rucaparib 10 µM, 100% = cells with rucaparib alone); 114% (inactive) and 116% (inactive) in experiment [4] (at 0.00488 µM, OCI-C5x cells, without rucaparib); 107% (inactive) and 105% (inactive) in experiment [4] (at 0.00488 µM, OCI-P5x cells, with rucaparib 20 µM, 100% = cells with rucaparib alone); 106% (inactive) and 105% (inactive) in experiment [4] (at 0.00488 µM, OCI-P5x cells, without rucaparib). The viability in experiment [4] (at 0.0195 µM, OCI-C5x cells, with rucaparib 10 µM, 100% = cells with rucaparib alone) was 109% (inactive) and 100% (inactive); in experiment [4] (at 0.0195 µM, OCI-C5x cells, without rucaparib), 99.4% (active) and 104% (inactive); in experiment [4] (at 0.0195 µM, OCI-P5x cells, with rucaparib 20 µM, 100% = cells with rucaparib alone) it was 99.9% (active) and 99.8% (active); in experiment [4] (at 0.0195 µM, OCI-P5x cells, without rucaparib) it was 99.4% (active) and 104% (inactive); in experiment [4] (at 0.0781 µM, OCI-C5x cells, with rucaparib 10 µM, 100% = cells with rucaparib alone) it was 112% (inactive) and 100% (inactive); in experiment [4] (at 0.0781 µM, OCI-C5x cells, without rucaparib) it was 113% (inactive) and 109% (inactive). In addition, the viability was 100% (inactive) and 96.9% (active) in experiment [4] (at 0.0781 µM, OCI-P5x cells, with rucaparib 20 µM, 100% = cells with rucaparib alone); 101% (inactive) and 102% (inactive) in experiment [4] (at 0.0781 µM, OCI-P5x cells, without rucaparib); 105% (inactive) and 98.1% (active) in experiment [4] (at 0.313 µM, OCI-C5x cells, with rucaparib 10 µM, 100% = cells with rucaparib alone); 106% (inactive) and 111% (inactive) in experiment [4] (at 0.313 µM, OCI-C5x cells, without rucaparib); 100% (inactive) and 90.7% (active) in experiment [4] (at 0.313 µM, OCI-P5x cells, with rucaparib 20 µM, 100% = cells with rucaparib alone); 96.4% (active) and 98.4% (active) in experiment [4] (at 0.313 µM, OCI-P5x cells, without rucaparib). Also, the viability in experiment [4] (at 1.25 µM, OCI-C5x cells, with rucaparib 10 µM, 100% = cells with rucaparib alone) was 117% (inactive) and 101% (inactive); in experiment [4] (at 1.25 µM, OCI-C5x cells, without rucaparib) it was 108% (inactive) and 109% (inactive); in experiment [4] (at 1.25 µM, OCI-P5x cells, with rucaparib 20 µM, 100% = cells with rucaparib alone), 97.5% (active) and 88.1% (active); in experiment [4] (at 1.25 µM, OCI-P5x cells, without rucaparib), 96% (active) and 91.3% (active); in experiment [4] (at 5 µM, OCI-C5x cells, with rucaparib 10 µM, 100% = cells with rucaparib alone) it was 133% (inactive) and 122% (inactive); in experiment [4] (at 5 µM, OCI-C5x cells, without rucaparib), 115% (inactive) and 130% (inactive). For the same compound, the viability was 83.7% (active) and 82.4% (active) in experiment [4] (at 5 µM, OCI-P5x cells, with rucaparib 20 µM, 100% = cells with rucaparib alone); 86.9% (active) and 86.2% (active) in experiment [4] (at 5 µM, OCI-P5x cells, without rucaparib).
